Results on six compounds are retold here after PubChem BioAssay (EPA / NIEHS).

Read-out in experiment [1]: Interleukin-6 (IL6), IL6 (gene 3569)
The experiment can be described thus: BSK_CASM3C_IL6: BioMAP Diversity Plus: CASM3C Assay for Interleukin-6 (IL6) Biomarker Activity for (AID 2283040). The settings on record: primary human coronary artery smooth muscle cells; actives raise or lower the signal.

Read-out in experiment [2]: Tissue plasminogen activator (tPA), PLAT (gene 5327)
Nature of the experiment: BSK_BE3C_tPA: BioMAP Diversity Plus: BE3C Assay for Tissue plasminogen activator (tPA) Biomarker Activity (AID 2283041).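 For outcome: tPA level quantified by ELISA one day after compound addition.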 Particulars: primary human bronchial epithelial cells; actives raise or lower the signal. The essentials:
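tPA measured by ELISA 24 h after dosing human primary bronchial epithelial cells (BE3C system). Changes in either direction were fitted against DMSO. Parallel cultures were stained with SRB to flag overt cytotoxicity.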

Read-out in experiment [3]: Interleukin-8 (IL8), CXCL8 (gene 3576)
Nature of the experiment: BSK_CASM3C_IL8: BioMAP Diversity Plus: CASM3C Assay for Interleukin-8 (IL8) Biomarker Activity (AID 2283042).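 Note: IL-8 protein level quantified by ELISA.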 Particulars: primary human coronary artery smooth muscle cells; actives raise or lower the signal.

Read-out in experiment [4]: Human Leukocyte Antigen - DR isotype (HLADR), HLA-DRA (gene 3122)
Nature of the experiment: BSK_CASM3C_HLADR: BioMAP Diversity Plus: CASM3C Assay for Human Leukocyte Antigen - DR isotype (HLADR) Biomarker Activity (AID 2283043).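 Note: cell-surface HLA-DR protein level quantified by ELISA.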 The settings on record: primary human coronary artery smooth muscle cells; actives raise or lower the signal.

Read-out in experiment [5]: Macrophage colony-stimulating factor (MCSF), CSF1 (gene 1435)
The experiment can be described thus: BSK_CASM3C_MCSF: BioMAP Diversity Plus: CASM3C Assay for Macrophage colony-stimulating factor (MCSF) Biomarker Activity (AID 2283044).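 Note: M-CSF protein amount quantified by ELISA after 24 h exposure.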 The settings on record: primary human coronary artery smooth muscle cells; actives raise or lower the signal.

Read-out in experiment [6]: Low-density lipoprotein receptor (LDLR), LDLR (gene 3949)
The experiment can be described thus: BSK_CASM3C_LDLR: BioMAP Diversity Plus: CASM3C Assay for Low-density lipoprotein receptor (LDLR) Biomarker Activity (AID 2283045).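 Note: LDLR protein level on the cell surface quantified by ELISA.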 Particulars: primary human coronary artery smooth muscle cells; actives raise or lower the signal.

Read-out in experiment [7]: Monocyte Chemoattractant Protein-1 (MCP1), CCL2 (gene 6347)
Nature of the experiment: BSK_CASM3C_MCP1: BioMAP Diversity Plus: CASM3C Assay for Monocyte Chemoattractant Protein-1 (MCP1) Biomarker Activity (AID 2283046).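 Note: MCP-1 level quantified by ELISA 24 h after dosing.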 The settings on record: primary human coronary artery smooth muscle cells; actives raise or lower the signal.

The nature of experiment [8]: BSK_CASM3C_Proliferation: Cell Proliferation Assessment in the BioMAP Diversity Plus: CASM3C Assay (AID 2283047).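 Note: sulforhodamine B total protein stain as relative cell number at 560 nm; sub-confluent cells exposed 48 h before staining; fitted both ways against DMSO so gain or loss of cell number.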 The settings on record: primary human coronary artery smooth muscle cells.
Read-out in experiment [9]: Monokine induced gamma interferon (MIG), CXCL9 (gene 4283)
The experiment can be described thus: BSK_CASM3C_MIG: BioMAP Diversity Plus: CASM3C Assay for Monokine induced gamma interferon (MIG) Biomarker Activity (AID 2283048).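 Note: MIG protein level measured by ELISA.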 The settings on record: primary human coronary artery smooth muscle cells; actives raise or lower the signal.

Read-out in experiment [10]: serum amyloid A (SAA), SAA1 (gene 6288)
Nature of the experiment: BSK_CASM3C_SAA: BioMAP Diversity Plus: CASM3C Assay for serum amyloid A (SAA) Biomarker Activity (AID 2283049).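 Note: SAA protein level quantified by ELISA.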 The settings on record: primary human coronary artery smooth muscle cells; actives raise or lower the signal.

The nature of experiment [11]: BSK_CASM3C_SRB: Viability Assessment in the BioMAP Diversity Plus: CASM3C Assay (AID 2283050).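 Note: total protein by SRB staining as cytotoxicity measure in parallel cultures; cells exposed to compound for 24 h.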 Particulars: primary human coronary artery smooth muscle cells.
Read-out in experiment [12]: Thrombomodulin, THBD (gene 7056)
The experiment can be described thus: BSK_CASM3C_Thrombomodulin: BioMAP Diversity Plus: CASM3C Assay for Thrombomodulin Biomarker Activity (AID 2283051).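 Note: thrombomodulin protein level measured by ELISA 24 h after dosing.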 The settings on record: primary human coronary artery smooth muscle cells; actives raise or lower the signal.

Read-out in experiment [13]: Tissue Factor, F3 (gene 2152)
Nature of the experiment: BSK_CASM3C_TissueFactor: BioMAP Diversity Plus: CASM3C Assay for Tissue Factor Biomarker Activity (AID 2283052).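 Note: cell surface tissue factor protein level read by ELISA.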 The settings on record: primary human coronary artery smooth muscle cells; actives raise or lower the signal.

Read-out in experiment [14]: Interferon-gamma inducible Protein 10 (IP10), CXCL10 (gene 3627)
The experiment can be described thus: BSK_hDFCGF_IP10: BioMAP Diversity Plus: hDFCGF Assay for Interferon-gamma inducible Protein 10 (IP10) Biomarker Activity (AID 2283053). The settings on record: primary human foreskin fibroblasts; actives raise or lower the signal. The essentials:
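ELISA quantification of IP-10 after a 24 h chemical exposure of human dermal foreskin fibroblast primary cultures. Both increases and decreases versus DMSO fitted.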

Read-out in experiment [15]: Urokinase-type plasminogen activator receptor (uPAR), PLAUR (gene 5329)
The experiment can be described thus: BSK_CASM3C_uPAR: BioMAP Diversity Plus: CASM3C Assay for Urokinase-type plasminogen activator receptor (uPAR) Biomarker Activity (AID 2283054).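 Note: cell-surface uPAR protein level quantified by ELISA.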 Particulars: primary human coronary artery smooth muscle cells; actives raise or lower the signal.

Read-out in experiment [16]: Vascular cell adhesion molecule 1 (VCAM1), VCAM1 (gene 7412)
Nature of the experiment: BSK_CASM3C_VCAM1: BioMAP Diversity Plus: CASM3C Assay for Vascular cell adhesion molecule 1 (VCAM1) Biomarker Activity (AID 2283055).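 Note: VCAM-1 protein level quantified by ELISA on the cells.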 Particulars: primary human coronary artery smooth muscle cells; actives raise or lower the signal.

Read-out in experiment [17]: Collagen III, COL3A1 (gene 1281)
Nature of the experiment: BSK_hDFCGF_CollagenIII: BioMAP Diversity Plus: hDFCGF Assay for Collagen III Biomarker Activity (AID 2283056). Particulars: primary human foreskin fibroblasts; actives raise or lower the signal. Summed up:
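Human foreskin primary fibroblasts were exposed to test chemicals for 24 h, after which collagen III was quantified by ELISA. Activity was fitted bidirectionally against DMSO as negative control and baseline.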

Read-out in experiment [18]: Epidermal growth factor receptor (EGFR), EGFR (gene 1956)
The experiment can be described thus: BSK_hDFCGF_EGFR: BioMAP Diversity Plus: hDFCGF Assay for Epidermal growth factor receptor (EGFR) Biomarker Activity (AID 2283057). Particulars: primary human foreskin fibroblasts; actives raise or lower the signal. Summed up:
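EGFR levels by ELISA in human dermal fibroblast cultures, 24 h post-treatment, fitted bidirectionally versus DMSO. Parallel wells stained with sulforhodamine B to detect overt cytotoxicity.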

Read-out in experiment [19]: Interleukin-8 (IL8), CXCL8 (gene 3576)
The experiment can be described thus: BSK_hDFCGF_IL8: BioMAP Diversity Plus: hDFCGF Assay for Interleukin-8 (IL8) Biomarker Activity (AID 2283058). Particulars: primary human foreskin fibroblasts; actives raise or lower the signal. Summed up: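 hDFCGF human dermal fibroblasts; 24 h chemical exposure; IL-8 by ELISA; bidirectional curve fit vs DMSO baseline; gain or loss of signal scored.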

A short description of experiment [20]: BSK_hDFCGF_Proliferation: Cell Proliferation Assessment in the BioMAP Diversity Plus: hDFCGF Assay (AID 2283059).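 Note: curves fitted for both rise and fall of signal versus DMSO baseline.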 The settings on record: primary human foreskin fibroblasts. The essentials: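 Steps: dose primary human dermal fibroblasts (foreskin); […] fix in 10% TCA; stain with 0.1% SRB; read 560 nm; fit gain or loss of signal against DMSO.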

Broadly, the AC50 is the midpoint of the concentration-response curve, whichever way the signal moves.

Values joined by “and” are separate entries in the source; they are usually repeats but may differ in a detail not shown here. Identical values can stand only once. Some structures have more than one record in an assay (separate samples or runs), and their calls can disagree. Active and inactive are the calls of the source. Rule for the calls: active = hit-call score of the fitted dose curve at least 0.9, where 1 is the maximum; inactive = score below 0.9.

With `COc1ccc(C(=O)/C(Br)=C\C(=O)O)cc1`, the AC50 was 20 µM (active) and 23.2 µM (active) in experiment [1]; 4.45 µM (active) in experiment [2]; 35.4 µM (active) and 29.1 µM (active) in experiment [3]; 6.86 µM (active) and 20.6 µM (active) in [4]; 20 µM (active) and 29.7 µM (active) in experiment [5]; 13.2 µM (active) and 26.7 µM (active) in experiment [6]. Also, the AC50 is 30 µM (active) and 31.1 µM (active) in [7]; 4.88 µM (active) and 24.3 µM (active) in experiment [8]; 29.2 µM (active) and 31 µM (active) in experiment [9]; 11.4 µM (active) in [10]; 23.8 µM (active) and 28.8 µM (active) in experiment [11]; 4.22 µM (active) and 11.4 µM (active) in [13]. Also, the AC50 in [14] is 33.1 µM (active) and 32.6 µM (active); in experiment [15] it was 13.4 µM (active) and 30.6 µM (active); in experiment [16], 12 µM (active) and 20 µM (active); in [17], 13.6 µM (active); in experiment [18], 29.1 µM (active); in experiment [19] it was 38.9 µM (active). Besides, the AC50 in [20] is 29.4 µM (active) and 20 µM (active). The result in experiment [2], in [10], in [12], in experiment [17], in experiment [18] and in experiment [19] was inactive.

With `O=C(Cl)c1c(Cl)c(Cl)c(C(=O)Cl)c(Cl)c1Cl`, the result in experiment [1], in experiment [2], in experiment [3], in [4], in experiment [5] and in experiment [6] was inactive. In addition, the outcome in experiment [7], in experiment [8], in experiment [9], in [10], in experiment [11] and in experiment [12] was inactive. The outcome in [13], in [14], in experiment [15], in experiment [16], in experiment [17] and in experiment [18] was inactive. Further, the result in experiment [19] and in experiment [20] was inactive.

With `CCCCCCCCCCCC(=O)N(C)CC(=O)O`, the outcome in experiment [1], in [2], in experiment [3], in experiment [4], in experiment [5] and in experiment [6] was inactive. Moreover, the result in experiment [7], in experiment [8], in experiment [9], in experiment [10], in [11] and in [12] was inactive. Further, the result in [13], in [14], in experiment [15], in experiment [16], in experiment [18] and in experiment [19] was inactive. Further, in experiment [20], the result was inactive. Further, the AC50 was 30.9 µM (active) in [9]; 8.61 µM (active) and 24.7 µM (active) in [17].

Consider `C=CCCCCCCCCC=O`, for which the outcome in experiment [1], in experiment [2], in [3], in experiment [4], in [5] and in experiment [6] was inactive. In addition, the result in experiment [7], in experiment [8], in experiment [9], in [10], in experiment [11] and in experiment [12] was inactive. For the same compound, the result in [13], in experiment [14], in [15], in experiment [16], in experiment [17] and in experiment [18] was inactive. Moreover, the outcome in [19] and in experiment [20] was inactive.

In the case of `CC(c1cc(C(C)(C)C)cc(C(C)(C)C)c1O)c1cc(C(C)(C)C)cc(C(C)(C)C)c1O`, the result in experiment [1], in experiment [2], in experiment [3], in [4], in experiment [5] and in experiment [6] was inactive. Also, the outcome in experiment [7], in [8], in [9], in [10], in experiment [11] and in experiment [12] was inactive. The result in experiment [13], in experiment [14], in [15], in [16], in [17] and in [18] was inactive. For the same compound, the result in experiment [19] and in [20] was inactive.

On to `CC(C)C(=O)OCCc1ccccc1`, for which the outcome in experiment [1], in experiment [2], in [3], in experiment [4], in experiment [5] and in experiment [6] was inactive. In addition, the outcome in experiment [7], in experiment [8], in experiment [9], in [10], in [11] and in experiment [12] was inactive. Further, the result in experiment [13], in experiment [14], in experiment [15], in experiment [16], in [17] and in [18] was inactive. The outcome in [19] and in [20] was inactive.
